This is a sample that favours compounds with a hit; in the whole collection about 1.3% have one here.
GRP78 ERSR act: qHTS for Inducers of the Endoplasmic Reticulum Stress Response (ERSR) in Human Glioma: qHTS; U87-MG GRP78 promoter luciferase reporter, 16 h; AID 602332, 2012; Potency, µM, for inactives: at the highest dose activation, actives largely listed as activators; hit rate 0.02% among 420,000; also: potency is read from the fitted curve at half-maximal effect; series mostly up to about 76 µM; % of control where 0% means no effect; nearly all actives have a fitted effect of over 35% in size
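Stably transfected U87-MG glioma cells carrying a GRP78-based luciferase sensor; 16 h compound incubation. Luminescence end-point read 10 min after Bright-Glo addition at room temperature.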
FEN1 inh: qHTS Assay for the Inhibitors of Human Flap endonuclease 1 (FEN1). hit rate 0.35% among 390,000. Recombinant FEN1 flap cleavage, fluorescence, 15 min. AID 588795, 2011. Potency, µM (series often up to 114 µM), without a hit: at the highest dose activity change, negative = inhibition, actives largely listed as inhibitors. P39748; also: potency is read from the fitted curve at half-maximal effect; % is scaled to controls: 0 for no effect and ±100 for the full control effect; nearly all actives have a fitted effect of over 65% in size
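Read-out was taken twice, immediately and after 15 min, following addition of 50 nM substrate to 10 nM FEN1 that had sat with test compound for 15 min at room temperature. Curves came from a four-parameter Hill model.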
PI5P4Ka inh: qHTS for Inhibitors of phosphatidylinositol 5-phosphate 4-kinase (PI5P4K); Phosphatidylinositol 5-phosphate 4-kinase type-2 alpha (Homo sapiens), P48426; PI5P4Kalpha enzyme, ADP-Glo luminescence, 60 min; hits give low values; max response, %; hit rate 1.2% among 330,000; active = max response of -50% or lower; inconclusive = between -30% and -50%; inactive = -30% or higher; also: value at the top dose of about 77 µM; % is scaled to controls: 0 for no effect and ±100 for the full control effect
Target sequence (P48426 whole entry, looked up): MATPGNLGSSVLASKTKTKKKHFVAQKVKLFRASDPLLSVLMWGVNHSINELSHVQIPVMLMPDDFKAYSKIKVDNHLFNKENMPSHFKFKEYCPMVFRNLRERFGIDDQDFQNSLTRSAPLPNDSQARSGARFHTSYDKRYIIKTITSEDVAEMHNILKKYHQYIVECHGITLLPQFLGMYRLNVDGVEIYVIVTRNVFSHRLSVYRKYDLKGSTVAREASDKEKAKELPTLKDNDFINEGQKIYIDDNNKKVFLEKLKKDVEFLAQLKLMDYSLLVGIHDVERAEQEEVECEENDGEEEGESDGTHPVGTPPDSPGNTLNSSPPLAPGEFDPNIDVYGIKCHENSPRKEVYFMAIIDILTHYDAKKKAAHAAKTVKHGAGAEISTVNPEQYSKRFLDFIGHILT
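PI5P4Kalpha ADP-Glo assay; 5 microM ATP final; 60 min RT reaction; HEPES pH 7.4/EGTA/CHAPS, 5% DMSO; controls lacking substrate or enzyme; luminescent end-point.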
WRN inhibitor: qHTS for Inhibitors of WRN Helicase. Potency, µM (top dose mostly 114 µM), for the others: at the highest dose activity change, negative = inhibition, usual class: inhibitors. AID 651768, 2012. WRN helicase unwinding, fluorescent forked duplex, kinetic. hit rate 0.46% among 360,000. Bifunctional 3'-5' exonuclease/ATP-dependent helicase WRN (Homo sapiens), Q14191; also: potency is read from the fitted curve at half-maximal effect; % is scaled to controls: 0 for no effect and ±100 for the full control effect; nearly all actives have a fitted effect of over 55% in size
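Kinetic red-fluorescence monitoring (525/598 nm) tracks WRN helicase activity after 100 nM fluorophore-quencher forked duplex and 2 mM ATP are added to 20 nM enzyme pretreated 15 min at room temperature with compound.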
Tb PGK inh: qHTS Assay to Find Inhibitors of Phosphoglycerate Kinase | Phosphoglycerate kinase, glycosomal (Trypanosoma brucei brucei), P07378 | PGK/GAPDH coupled, Kinase-Glo luminescence, 60 min | Potency, µM (top dose mostly 57.5 µM), without a hit: top-dose activity change, negative = inhibition, most hits filed as inhibitors | hit rate 0.043% among 380,000; also: potency is read from the fitted curve at half-maximal effect; % is scaled to controls: 0 for no effect and ±100 for the full control effect; nearly all actives have a fitted effect of over 60% in size
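Recombinant glycosomal PGK reaction used 1,3-bisphosphoglycerate generated in-well by GAPDH (100nM final) in 100mM TEA pH 7.6, 5mM MgCl2, 0.01% Tween-20. After 60 minutes at room temperature, ATP was read by Kinase-Glo Plus luminescence end-point.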
Pin1 inh: qHTS Assay to Find Inhibitors of Pin1. Peptidyl-prolyl cis-trans isomerase NIMA-interacting 1 (Homo sapiens), Q13526. Pin1 FP peptide displacement, HiFluor488, 10 min. Potency, µM (highest dose often 115 µM), for the others: at the highest dose activity, negative = inhibition, most hits filed as inhibitors. hit rate 0.009% among 390,000. AID 504891, 2011; active = well fitted inhibition curve with a large enough effect in the polarisation, with a control signal flat, not every such curve was filed as active; inconclusive = small, poorly fitted or top-dose-only effect, or effect the other way, or a change in a side signal; inactive = no such curve, though single readings can be large or run the other way; the % refers to the polarisation; also: potency is read from the fitted curve at half-maximal effect; % is scaled to controls: 0 for no effect and ±100 for the full control effect
Target sequence (Q13526 whole entry, looked up): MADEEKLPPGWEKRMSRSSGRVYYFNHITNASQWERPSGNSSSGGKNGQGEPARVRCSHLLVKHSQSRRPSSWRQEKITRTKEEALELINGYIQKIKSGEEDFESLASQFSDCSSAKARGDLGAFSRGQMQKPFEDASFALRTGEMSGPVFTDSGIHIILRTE
* marks the source's active call; other numbers are inactive results; i = inactive; ? = inconclusive; . = no result shown; [ ] = remark or other dose. Unless noted, calls follow the shape of the dose curve; as a rule, active = well fitted curve in the direction sought with a large enough effect; inconclusive = small, poorly fitted or top-dose-only effect, or another doubt; inactive = no such curve, though single readings can be large; an effect the other way counts as inactive or inconclusive.

SMILES	GRP78 ERSR act	FEN1 inh	PI5P4Ka inh	WRN inhibitor	Tb PGK inh	Pin1 inh
Cc1ccc(NC(=O)c2ccc3c(c2)CCC(=O)N3)cc1C	.	.	.	.	.	0%
Cc1cc(C)nc(SCC(=O)NN=C2CCCC2)n1	-2%	?	-50*	4%	i	1%
N#C/C(=C\c1coc2ccc(O)cc2c1=O)C(=O)Nc1nc2ccccc2s1	?	?	-101*	56µM*	?	?
COc1cc(NS(=O)(=O)c2ccc(NC(=S)NC(=O)/C=C/c3ccc(OC)c(OC)c3)cc2)ncn1	0%	45µM*	-10	0%[57.1 µM]	?	14%
CC(c1ccco1)N(C)c1ncnc2ccc(-c3ccc4c(c3)OCO4)cc12 (stereo not given)	.	.	.	.	.	1%
COc1ccc(C=C2SC(=S)NC2=O)c(OC)c1OC	0%	-10%	-64*	?	-6%	-2%
CN1/C(=C/c2cccc[n+]2C)Sc2ccccc21	2%	45µM*	0	-1%[11.6 µM]	-10%	1%
COc1ccc2cnnc(SCC(=O)Nc3ccc(C(=O)O)cc3)c2c1OC	-6%	-17%	-66*	-26%	-6%	-13%
CCc1ccccc1NC(=O)CCS(=O)(=O)c1ccc(Br)cc1	-2%	-7%	-2	-9%	?	1%
CCOc1cc(/C=C2\C(=O)ON=C2c2ccccc2)ccc1OC	-15%	2%	-63*	-31%	-4%	-9%
CSC1=NSC2=NC(=O)/C(=C/c3coc4ccccc4c3=O)C(=N)N12	-2%	79µM*	-61*	35µM*	-13%	?
C/C=C\C=C\C(=O)N1CC2(CC(c3cccc(NC(=O)COc4ccc(Cl)cc4)c3)=NO2)C[C@H]1C(N)=O (stereo not given in full)	-4%	-23%	-81*	-11%	-2%	?
Cc1oc(-c2cccc(NC(=O)c3ccccn3)c2)nc1CNC(=O)C#Cc1ccccc1	-2%	.	.	.	.	.
CC1CCN(C(=O)/C(=C/c2ccccc2Cl)c2ccccc2)CC1	5%	-19%	3	-9%	-4%	5%
Cc1ccc(-c2csc3ncn(CC#N)c(=O)c23)cc1C	-1%	?	-91*	-11%[11.6 µM]	-17%	20%
COc1ccc(CN2CCOc3ccc(CN4CCCCC4CO)cc3C2)c(OC)c1 (stereo not given)	-2%	.	.	.	.	.
CC(O)(COc1ccccc1)c1ccc2c(c1)CN(Cc1ccc3nsnc3c1)CCO2 (stereo not given)	-3%	.	.	.	.	.
OCCN1CCN(Cc2ccc3c(c2)CN(Cc2cccn2-c2ccccn2)CCO3)CC1	-3%	.	.	.	.	.
COc1cc(C(Nc2ccccn2)c2ccc3ccc(C)nc3c2O)cc(OC)c1O (stereo not given)	-15%	-20%	-58*	32µM*	-4%	?
OCCNc1nc(Nc2ccccc2)nc2ccccc12	32µM*	-12%	-10	16%	9%	7%
CN(C)c1cccc(-c2nnc(N3CCC(C(N)=O)CC3)s2)c1	.	.	.	.	.	5%
Cc1c(Br)c(O)c(Br)c2sc(=O)oc12	-8%	?	-69*	-32%	3%	-16%
O=C(O)c1ccc(NC2=C/C(=N/S(=O)(=O)c3ccccc3)c3ccccc3C2=O)cc1	-14%	?	?	?	-26%	-4%
O=C(COC(=O)c1cc(-c2ccc(Cl)s2)nc2ccccc12)NCc1ccco1	0%	3%	?	35µM*	-7%	?
COc1ccc(OC)c(C(=O)N(Cc2cc3cccc(C)c3nc2N2CCC(O)CC2)C2CC2)c1	-3%	.	.	.	.	.
SMILES	GRP78 ERSR act	FEN1 inh	PI5P4Ka inh	WRN inhibitor	Tb PGK inh	Pin1 inh
COc1cccc(C2c3c(ncn(-c4cccc(F)c4)c3=N)Oc3ccc4ccccc4c32)c1 (stereo not given)	.	.	.	.	.	9%
CCOC(=O)N1CCN(C(=O)C2CCN(C(=O)c3ccccc3C)CC2)CC1	-19%	?	-79*	20µM*	-13%	-3%
C=CCOc1ccc(/C=C2\SC(=S)N(NS(=O)(=O)c3ccc(C)cc3)C2=O)cc1	-3%	-20%	-55*	?	-22%	.
O=C(Nc1ccc2nc(-c3ccco3)c(-c3ccco3)nc2c1)NC1CC1	-7%	50µM*	-75*	10µM*	?	.
COc1ccccc1CN1CCC2(CC1)c1ccccc1[C@@H](NC(=O)c1ccco1)[C@@H]2OC	-4%	.	.	.	.	.
CC(=O)O[C@]1(C(=O)CO)[C@@H](C)C[C@H]2[C@@H]3CCC4=CC(=O)C=C[C@]4(C)[C@@]3(F)[C@@H](O)C[C@]21C	-3%	.	.	.	.	.
O=C(N/N=C/c1c[nH]c2ccccc12)c1cc(-c2ccc3ccccc3c2)n[nH]1	2%	-13%	-57*	?	-4%	11%
COc1ccc(OC)c(-c2csc(NC(=O)COC(=O)C3CCC3)n2)c1	-2%	-19%	6	-8%	i	-3%
O=C(NN1C(=O)/C(=C/C=C/c2ccco2)SC1=S)c1ccncc1	-5%	7.1µM*	-79*	3.2µM*	14µM*	?
O=C1C=CC(=O)C(CNc2ccc(C(=O)OCc3ccccc3)cc2)=C1	-4%	-19%	-77*	-29%	-9%	-10%
COC(=O)C(N)Cc1ccc(O)c(O)c1 (stereo not given)	2%	-1%	2	-9%	1%	?
O=C(Cn1cncn1)NCc1cccc2ccccc12	-3%	-16%	0	2%	-7%	?
Cc1cc2c(s1)c1cnn(Cc3ccccc3Cl)c(=O)c1n2C	.	.	.	.	.	4%
CC(C)(C)c1ccc(Cc2n[nH]c(=S)[nH]c2=O)cc1	-4%	2%	?	-9%	8%	4%
CCc1nnc(N/N=C/c2cc(Br)c(O)cc2O)n1N	-12%	1%	-69*	-9%[11.6 µM]	-6%	-16%
COc1cc(/C=C2\SC(=S)N(NC(=O)c3ccccc3O)C2=O)ccc1O	-1%	?	-62*	56µM*	-2%	?
